Measurements published in PubChem BioAssay AID1159580 (chemical genetic matrix, 2015).
“And” between values parts separate entries of the source, which are not always exact repeats. Equal entries are not always repeated. The campaign covered roughly 5,500 compounds. About 2,000 (36%) were called active. Not shown: some 18% with an inconclusive outcome. Cut-off read from the data, not from the text of the source: active = normalized growth mostly below about 0.91 (no sharp cut-off); inconclusive = no clear call, values can overlap the other calls; inactive = mostly above about 0.92. The list shows a part of the results.

Assay: chemical genetic growth profiling, strain panel (AID 1159580);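 note: tested at 20 µM; growth read once vehicle control cultures reached saturation at 30 °C; 1 = growth at the plate median or of vehicle wells; lower values mean less growth of the strain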
Conditions: S. cerevisiae deletion strains, growth OD

Measured: normalized growth

COC(=O)C1=COC(C)C2CN3CCC4(C(=O)Nc5ccccc54)C3CC12 (configuration not stated)
inactive: locus YAL021C, strain ccr4, hits give low values 1.02 and 1.01 | locus YAL026C, strain drs2, hits give low values 1.02 | locus YAL030W, strain snc1, hits give low values 1.01 | locus YBL061C, strain skt5, hits give low values 1.04 and 1.02 and 1.03 | locus YBR009C, strain hhf1, hits give low values 1.04 and 1.01 and 1.02 | locus YBR023C, strain chs3, hits give low values 1.02 and 1.01 | locus YBR171W, strain sec66, hits give low values 1.03 and 1.02 | locus YBR231C, strain swc5, hits give low values 1.02 | locus YBR279W, strain paf1, hits give low values 1.02 and 1.01 | locus YCL011C, strain gbp2, hits give low values 1.02 and 1.01 | locus YCL016C, strain dcc1, hits give low values 1.01 | locus YCL061C, strain MRC1, hits give low values 1.02 and 1.01 | locus YCL069W, strain vba3, hits give low values 1.02 and 1.01 | locus YCR088W, strain abp1, hits give low values 1.02 and 1.01 | locus YDL005C, strain med2, hits give low values 1.02 and 1.01 | locus YDL040C, strain nat1, hits give low values 1.02 | locus YDR001C, strain nth1, hits give low values 1.02 and 1.01 | locus YDR069C, strain doa4, hits give low values 1.02 and 1.04 | locus YDR137W, strain rgp1, hits give low values 0.988 and 0.962 and 0.914 | locus YDR159W, strain sac3, hits give low values 1.05 and 1.02 and 1.03 | locus YDR195W, strain ref2 0.992 and 0.996 and 1.01 | locus YDR297W, strain sur2, hits give low values 1.02 | locus YDR334W, strain swr1, hits give low values 1.02 and 1.01 | locus YDR335W, strain msn5, hits give low values 1.03 and 1.02 | locus YDR392W, strain spt3, hits give low values 1.04 and 1.02 | locus YEL003W, strain gim4, hits give low values 1.03 and 1.02 | locus YEL037C, strain rad23, hits give low values 1.01 and 1.02 | locus YEL061C, strain CIN8 (second series), hits give low values 1.02 and 1.01 | locus YER015W, strain faa2, hits give low values 1.02 | locus YER016W, strain bim1, hits give low values 1.01 and 1.02 | locus YER111C, strain swi4, hits give low values 1.03 and 1.02 and 1.04 | locus YER155C, strain BEM2 (second series), hits give low values 1.03 and 1.02 and 1.04 | locus YFR010W, strain ubp6, hits give low values 1.02 | locus YGL167C, strain pmr1, hits give low values 1.03 and 1.01 and 1.02 | locus YGL173C, strain kem1, hits give low values 1.04 and 1.02 and 1.03 | locus YGL227W, strain vid30, hits give low values 1.03 and 1.01 and 1.02 | locus YGL240W, strain doc1, hits give low values 1.02 | locus YGL253W, strain hxk2, hits give low values 1.02 and 1.01 | locus YHR013C, strain ard1, hits give low values 1.03 and 1.01 and 1.02 | locus YHR027C, strain rpn1, hits give low values 1.02 and 1.01 | locus YHR142W, strain chs7, hits give low values 1.02 and 1.01 | locus YJL092W, strain hpr5, hits give low values 1.03 and 1.01 and 1.02 | locus YJL095W, strain BCK1 (second series), hits give low values 1.01 and 1.02 | locus YJL115W, strain asf1, hits give low values 1.02 and 1.01 | locus YJL129C, strain trk1, hits give low values 1.03 and 1.02 | locus YJL154C, strain vps35, hits give low values 1.02 and 1.01 | locus YJL164C, strain tpk1, hits give low values 1.02 and 1.03 | locus YJL166W, strain qcr8, hits give low values 1.03 and 1.01 and 1.02 | locus YJL187C, strain SWE1, hits give low values 1.02 and 1.01 | locus YKL160W, strain elf1, hits give low values 1.02 | locus YKR026C, strain gcn3, hits give low values 1.02 and 1.03 | locus YKR091W, strain srl3, hits give low values 1.02 and 1.03 | locus YLL001W, strain dnm1, hits give low values 1.03 and 1.02 | locus YLL026W, hits give low values 1.01 and 1.02 | locus YLL041C, strain sdh2, hits give low values 1.02 and 1.01 | locus YLR027C, strain aat2, hits give low values 1.03 and 1.01 | locus YLR221C, strain rsa3, hits give low values 1.02 and 1.01 | locus YLR258W, strain gsy2, hits give low values 1.02 | locus YLR262C, strain YPT6 (second series), hits give low values 1.02 and 1.01 and 0.938 | locus YLR320W, strain mms22, hits give low values 1.04 and 1.03 | locus YLR342W, strain FKS1, hits give low values 1.02 | locus YLR357W, strain rsc2, hits give low values 1.02 and 0.996 and 1.03 | locus YLR370C, strain arc18, hits give low values 1.03 and 1 and 1.01 | locus YLR384C, strain iki3, hits give low values 1.02 and 1.01 | locus YML120C, strain ndi1, hits give low values 1.04 and 1.02 and 1.03 | locus YMR058W, strain fet3, hits give low values 1.02 | locus YMR125W, strain sto1, hits give low values 1.02 and 1.04 | locus YMR129W, hits give low values 1.02 and 1.01 | locus YMR205C, strain PFK2, hits give low values 1.03 and 1.02 | locus YMR231W, strain pep5, hits give low values 1 and 1.01 | locus YNL071W, strain lat1, hits give low values 1.02 and 1.01 | locus YNL209W, strain ssb2, hits give low values 1.02 and 1.01 | locus YNL248C, strain rpa49, hits give low values 1.02 and 1.01 | locus YNL322C, strain KRE1 (second series), hits give low values 1.01 and 1.02 | locus YNR049C, strain mso1, hits give low values 1.02 and 1.01 and 1.03 | locus YOR001W, strain rrp6, hits give low values 1.03 and 1.02 | locus YOR070C, strain gyp1, hits give low values 1.02 and 1.01 | locus YOR080W, strain dia2, hits give low values 1.03 and 1.02 | locus YOR083W, strain WHI5, hits give low values 1.02 and 1.01 | locus YOR106W, strain vam3, hits give low values 1.02 | locus YOR265W, strain rbl2, hits give low values 1.01 and 1.02 | locus YOR270C, strain vph1, hits give low values 1.02 and 1.04 and 1.03 | locus YOR290C, strain snf2, hits give low values 1.02 | locus YPL051W, strain arl3, hits give low values 1.01 | locus YPL078C, strain atp4, hits give low values 1.02 | locus YPL106C, strain sse1, hits give low values 0.998 and 1 and 1.02 | locus YPL240C, strain hsp82, hits give low values 1 and 1.02
